# Whole data set: some 25,000 sequences, median “ln(normalized median fluorescence intensity)” near 9.3, cut for the highest 2% near 10. Only a selection was taken, and the highest values are over-represented in it overall.
# Test system: PF3D7_0420300 AP2 domain 1 (GST-tagged)
# Assay: gcPBM binding intensity (ln(normalized median fluorescence intensity)); higher = stronger DNA binding
# In short: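 Binding intensity is the highest Masliner-normalised natural-log median intensity over replicate spots in either probe orientation. To obtain it, GST-tagged P. falciparum DNA-binding domains made in E. coli were incubated for 1 h on an Agilent 4 × 180k array of primer-extended double-stranded 36-bp intergenic genomic probes plus negative controls. Detection used Alexa488 anti-GST antibody with scanning at 488 nm.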
row,Sequence,gcPBM binding intensity (ln)
1,GTAATTTTATATGGTTGTACATATATATATATATAT [XGTACX_site6659],9.32
2,TAAATTAAAAAAAATACACACACACCGACACATATA [CACACA_site9084],10
3,AAAAAAAAAAAACATACACACAAATATATACATACA [CACACA_site4011],9.89
4,CGTATGTATATATATATACACACTTCTGTGATACGA [CACACA_site1949],9.33
5,TTTAGTGTTATAAAAAGTACATAATAATTCCTTTTC [XGTACX_site3208],8.95
6,TATAGATACAGATACACACACACACCGACATATATA [CACACA_site5832],10.2
7,AAAGATAAAAAAAGTACACACACACCGATATATATA [CACACA_site9006],10.2
8,TACATACATACATACACACACACATATATATACATA [CACACA_site853],10.1
9,ATAATTTGTGGACACACACACACACCGACATATATA [CACACA_site8718],10.2
10,ATTTATATTTGTATTTGTACTTATATTTATATTTAT [XGTACX_site1540],9.64
11,ATAATTTAAAAACATTGTACATTAATATATATGTAT [XGTACX_site8970],9.12
12,AAATAAAACAAACACACACACACATACACAAAAAAA [CACACA_site3849],10.2
13,CACTAAAATAAACACACACACACACCGATATATATA [CACACA_site9379],10.3
14,ATATAAAATATTACGTGTACACATAAATAAAAATAA [XGTACX_site3746],9.41
15,TAAATAAATTATTTTCGTACTTATTTATTTTAATTA [XGTACX_site283],9.03
16,ATAAAAAAATCAGACACACACACGTAAACACATACA [CACACA_site5529],10.1
17,TACATAAATTAATAGTCACACACGTATTTTTTATAT [CACACA_site8806],9.45
18,CATATACATAAACACACACACACATAAATAAATATA [CACACA_site4864],10.2
19,AGATATCTTGTGAAATAAAAAAAATAATTGCTTATA [CACACA_negctrl_site798],8.94

row,Sequence,gcPBM binding intensity (ln)
1,AATATAAGCAAATACACACACACATATATATATATA [CACACA_site3805],10
2,TATATTTTCTATAGGTGTACTCCACATGCGGTGTTA [XGTACX_site7471],9.08
3,TTTTTTTTTTTTAATTAACACACATAAATATATATA [CACACA_site9077],9.11
4,AAAAAAAATAGACACACACACATACACATAAATATA [CACACA_site7742],10.1
5,TATATACACAAACACACACACACATACACCCACATA [CACACA_site8504],10.3
6,TAAAAAAGAACAGAAACACACAAATAAAATAAAATT [CACACA_site1758],10
7,GGAAGGATATAACATACACACACACCCATATATATA [CACACA_site9376],10
8,GAAATATAATTTATTACACACATTTTAAAAAAATTC [CACACA_site1087],9.26
9,ATATATGATGTAAAAGCACACATATATATATATATA [CACACA_site9330],9.21
10,ATAAATGACAAATTAACACACATATATTATAGATAT [CACACA_site7770],9.68
11,TGACATAATGTGTGTAGTACATATATCGTTATTTGA [XGTACX_site5152],9.46
12,AAAAAAAAAAGACACACACACACATACACATACATA [CACACA_site7362],10.2
13,TGATTCATTGATAAGGGTACATTTATAATTATGATA [XGTACX_site6319],9.02
14,TATACATACATACATACACACACACCGATATATACA [CACACA_site8184],10.2
15,TATATACATAAACACACACACACATATATATATATA [CACACA_site8707],10.1
16,AGGATAAAAGTTATGGTGCATTAACCTATTTAAATA,9.14
17,TGAAAGAACCTGATTACACACATAAATTATATATAT [CACACA_site26],9.54
18,AAAAAAAAAAAATAATGTACATATGTATTTGAGAAA [XGTACX_site3572],9.23
19,GTTATAGAAGCATTCACACACACACCCACATACACA [CACACA_site1465],10.1

row,Sequence,gcPBM binding intensity (ln)
1,ATATATATATATCACGCACACACGAATTTTAAATAT [CACACA_site3131],9.65
2,TATATACACATATATAAACACACAAAAAAAAAAAAA [CACACA_site8626],9.6
3,AAAAAAAAATATATAAACACACATATTTATATACAC [GTGCAC_negctrl_site545],9.61
4,AATAATGAATACACATGTACAAAAATTTTTCTTACT [XGTACX_site1962],9.41
5,TACAACCTTTAGACAAGTACAAGAATTATATGTGGC [XGTACX_site4581],9.4
6,TATAAATAAAGACACACACACATATAAATAAATATA [CACACA_site7155],10.1
7,TATAAATAAATAGATACACACATATTTATAAATACA [CACACA_site6219],9.56
8,GCTTAATACAGAATAACACACAAAATAAATAAATAA [CACACA_site4041],9.56
9,TTTTCCCTTACAGAAAAAAAAAAATTCCTAACCCCG [CACACA_negctrl_site650],9.03
10,TATAGTTCTTCTATTTGTACATATATTATTATTTAA [XGTACX_site895],9.26
11,TATATATATATTTTAACACACACATATATATATTTA [CACACA_site8892],9.63
12,AGTATACATATATATACACACACATATATATATATA [CACACA_site7883],9.61
13,TTATAAAAAAAAATAACACACAGACATAAGAATAAA [CACACA_site9383],9.95
14,AATAAATATAAATACACACCCATATAAATATAAATA [CACACA_site7264],9.85
15,ACCATATAAATAAACACACACACACCGATATATATA [CACACA_site5310],10.1
16,CAAATACATAGACACACACACATATACATATTTATA [CACACA_site7610],10
17,TAAATACAGACATATACACACATATATATATATATA [CACACA_site4382],9.28
18,ATGGGTATATTTCCACGTACAAAAAATCCGAATTGC [XGTACX_site1490],9.23
19,TATATAAATTAACCAGTGCATTATTTGGAAATTATT,9.31

# Reference: the supplement of paper PMC11417369
